# Only some compounds are listed: those with a hit (about 2.4% of all), similar ones and a draw of the others.
# ANO1 block – mouse TMEM16A channel inhibition, primary screen. HEK293 TMEM16A/YFP iodide influx fluorescence, ionomycin. normalized B-score (activity score, 25-100; higher = stronger inhibition) at 10 µM. 310,000 tested, 1.2% active. AID 588511;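 active means ratio plate-corrected score three or more library SD toward inhibition, starting fluorescence score within five deviations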;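 further: score derived from kinetic fluorescence span divided by baseline fluorescence per well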
# CHT inh – inhibits the human high affinity choline transporter | B-score at 10 µM | Q9GZV3 | 310,000 tested, 0.86% active | CHT-expressing cells, membrane potential dye, choline response; active compounds read low;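 active means B-score over 3 SD under the library average, and starting fluorescence ratio not unusually high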;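 further: choline stimulus applied at its EC90 after an EC20 pre-addition; B-score computed on integrated fluorescence ratio after choline addition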
# TMEM16A act – activates or potentiates the mouse TMEM16A chloride channel; HEK293 TMEM16A/YFP-H148Q/I152L, iodide quench fluorescence; active compounds read low; B-score at 10 µM; 340,000 tested, 0.3% active;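 active means fluorescence-ratio B-score plate-corrected deviation score at least 3 library SD below zero, with starting fluorescence score within 5 deviations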;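 further: channel opened by trigger with iodide after compound preincubation; score built on the fluorescence ratio of max minus min over baseline; more negative score means more quench and so TMEM16A activation or potentiation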
# CHT PAM – allosteric activators of human choline transporter CHT. Q9GZV3. CHT-expressing cells, membrane potential dye, choline EC20; active compounds read high; LV-AA mutant CHT in HEK293 cells. B-score at 10 µM. 310,000 tested, 0.49% active;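 active means initial fluorescence not abnormally high and integrated response B-score, plate-corrected, over 3 SD above library mean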
# CHT inh conf – human CHT inhibition, confirmatory screen; shares compounds with CHT inh; CHT-expressing cells, choline membrane potential dye; LV-to-AA substituted CHT, HEK293 cells; CHT activity remaining % of control (active compounds read low), % at 10 µM; 2,400 tested, 70% active; AID 493221;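 active means choline transporter activity left, mean of duplicates at 10 µM, below buffer-only control mean minus 3 SD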;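 further: depolarization triggered by choline at its EC90 following an EC20 pre-addition; 0% = hemicholinium-3 full block and 100% = buffer-only control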
# HEK293 MPD ctr – counter-screen for CHT inhibitors: effect in parental HEK293 cells; shares compounds with CHT inh; membrane potential dye, choline response; active = decrease or increase beyond buffer ±3SD; membrane potential ratio readout (active if shifted either direction beyond buffer ±3SD; no single direction) at 10 µM; 2,400 tested, 4% active; AID 493222;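 further: parental cells lack the transporter so any hit is non-specific; ratio is peak minus trough fluorescence over baseline after EC90 choline challenge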
# Numbers without * were called inactive; i = inactive; . = no result given.
SMILES,ANO1 block,CHT inh,TMEM16A act,CHT PAM,CHT inh conf,HEK293 MPD ctr
CC(C)C/C(=N/O)c1c[nH]c2ccccc12,i,i,i,i,.,.
Cc1c(C(=O)O)cc(-c2ccccc2)n1Cc1ccccc1,i,-6.3*,i,i,7.3%*,-35*
CC(=O)O[C@@]12CO[C@@H]1C[C@@H](O)[C@@]1(C)C(=O)[C@H](O)C3=C(C)[C@@H](OC(=O)[C@H](O)[C@@H](NC(=O)c4ccccc4)c4ccccc4)C[C@@](O)([C@@H](OC(=O)c4ccccc4)C12)C3(C)C (stereo partly drawn),i,-5.3*,i,i,63%*,i
CC[N+](CC)(CC#CCO)CC#Cc1ccccc1,i,-8.6*,i,i,35%*,i
Cc1ccc(OCCSC2=NN2c2cc(C)nc(N)n2)cc1,i,-11*,i,i,23%*,i
O=C1NC(=O)C(=Cc2coc3ccccc3c2=O)C(=O)N1,i,-9.5*,i,i,46%*,i
CCc1c(C)nc(N)nc1N1N=C1SCCOc1ccccc1,i,-7.7*,i,i,12%*,i
c1ccc2c(CN3CCCCCC3)c[nH]c2c1,i,-6*,i,i,37%*,i
COc1c(/C=C2/C(=O)NC(=O)N(C)C2=O)c(CCN(C)C(=O)c2ccccc2)cc2c1OCO2,i,-6.5*,i,i,57%*,i
C=CCn1c(O)c(Cc2ccc(OCC)cc2)c(=O)[nH]c1=O,i,i,.,i,.,.
COC(=O)C1=C(c2cccc(C#N)c2)C[C@@H]2CC[C@H]1N2C(=O)NCCO,.,.,i,.,.,.
CC(=O)C1C(N2CC2)CC2C3CCC4=CC(=O)CCC4(C)C3CCC21C (stereo not drawn),.,.,i,.,.,.
Cc1ccc(-c2cc(-c3ccc(C)cc3)[n+](-c3ccccc3)c(-c3ccc(C)cc3)c2)cc1,100*,-5.5*,i,i,66%*,3.5*
Cc1ccccc1-n1c(O)c(/C=C2/C(c3ccccc3)=Nc3ccccc32)c(=O)[nH]c1=O,i,-5.2*,i,i,53%*,i
CC1=NCCc2c1[nH]c1ccccc21,i,-7.8*,i,i,34%*,i
CN(C)c1ccc(-[n+]2c(-c3ccccc3)cc(-c3ccccc3)cc2-c2ccccc2)cc1,.,.,i,.,.,.
Cc1ccc2nc(N3CCC(C(=O)N4CCC5(CC4)OCCO5)CC3)sc2c1,i,i,i,i,.,.
CC(=O)O[C@@H]1/C=C/[C@](C)(O)C[C@@H](C)C/C=C/[C@H]2[C@@H]3O[C@]3(C)[C@@H](C)[C@H]3[C@H](Cc4ccccc4)NC(=O)[C@@]312,i,-5.1*,.,i,71%*,i
CCOC(=O)CCN=Cc1c(O)n(-c2ccc(Br)cc2)c(=O)[nH]c1=O,i,i,i,i,.,.
COC(=O)C1=C(c2cc3ccccc3s2)C[C@@H]2CC[C@H]1N2C(=O)NCc1ccc(C(F)(F)F)cc1,i,i,i,i,.,.
CCc1nc2ccc(Br)cc2c(=O)n1-c1ccccc1C(F)(F)F,i,i,i,i,.,.
CCOc1ccc(-n2c(O)c(C=NCCN(CC)CC)c(=O)[nH]c2=O)cc1,i,-6.3*,i,i,i,i
CCc1cc2c(N3CCN(C)CC3)ncnc2s1,i,i,i,i,.,.
O=P(N1CC1)(N1CC1)N1CCc2ccccc21,.,.,i,.,.,.
CN1CCN(CC#CCOc2ccc(Cl)cc2)CC1,i,i,i,i,.,.
Cc1nc2ccccc2c(=O)n1-c1ccc([N+](=O)[O-])cc1,i,i,i,i,.,.
